For some of these results: Results with a measured potency or affinity are listed apart. Calls of active or inactive are those of the source. Unless noted, how the calls were made is not given here.
What was measured:
[1] = antimalarial activity against Dd2 strain (AID 2302;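 active means growth inhibition above 50% at the single 2 µM test dose, taken to imply half-maximal potency below 2 µM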;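 further: 0% = DMSO untreated growth and 100% = chloroquine plus artemisinin killed control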); conditions: P. falciparum Dd2 in RBCs, LDH growth readout, 72 h; at 2 µM; stronger effect = higher value
[2] = human hepatoma cell viability loss – ATP luminescence, cytotoxicity control for P. falciparum antimalarial project, primary screen (AID 2303;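 active means inhibition above 50%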;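 further: 0% = DMSO wells and 100% = digitonin-killed cells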); conditions: HepG2 viability, 24-48 h, at 10 µM, stronger effect = higher value
[3] = target: L-lactate dehydrogenase (Plasmodium falciparum (isolate CDC / Honduras)) (UniProt Q27743); experiment: PfLDH activity inhibition – cell lysate, 3D7 strain, counter-screen for P. falciparum growth inhibition project (AID 2304);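 further: 0% = vehicle and 100% = reference inhibitor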; conditions: P. falciparum 3D7 crude extract, LDH APAD/NBT absorbance; at 2 µM; stronger effect = higher value
Sequence of L-lactate dehydrogenase (Plasmodium falciparum (isolate CDC / Honduras)) (Q27743 whole entry, looked up): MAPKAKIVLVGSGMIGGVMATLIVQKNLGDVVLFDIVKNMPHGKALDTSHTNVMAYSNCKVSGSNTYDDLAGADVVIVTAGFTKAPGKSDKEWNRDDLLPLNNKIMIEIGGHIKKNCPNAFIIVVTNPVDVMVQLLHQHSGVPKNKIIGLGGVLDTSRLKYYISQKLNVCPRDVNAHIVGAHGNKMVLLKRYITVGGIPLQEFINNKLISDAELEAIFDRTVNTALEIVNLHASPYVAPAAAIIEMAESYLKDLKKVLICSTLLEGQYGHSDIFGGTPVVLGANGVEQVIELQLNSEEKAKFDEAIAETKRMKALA

[4] = inhibition of 3D7 malaria parasite growth – strain 3D7 (AID 2306);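 further: 0% = DMSO wells and 100% = chloroquine plus artemisinin control wells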; conditions: P. falciparum 3D7 erythrocytic growth, LDH absorbance, 72 h; at 2 µM; stronger effect = higher value
[5] = target: Calcium-dependent protein kinase 1 (Plasmodium falciparum (isolate 3D7)) (UniProt P62344); experiment: PfCDPK1 kinase inhibitors, biochemical, TCAMS library (AID 1159585; cut-off not given, nearly all actives have IC50 up to about 0.98 µM;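 further: inhibitors leave more ATP so luminescence rises with inhibition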); conditions: recombinant PfCDPK1, Kinase-Glo ATP depletion luminescence
Sequence of Calcium-dependent protein kinase 1 (Plasmodium falciparum (isolate 3D7)) (P62344 whole entry, looked up): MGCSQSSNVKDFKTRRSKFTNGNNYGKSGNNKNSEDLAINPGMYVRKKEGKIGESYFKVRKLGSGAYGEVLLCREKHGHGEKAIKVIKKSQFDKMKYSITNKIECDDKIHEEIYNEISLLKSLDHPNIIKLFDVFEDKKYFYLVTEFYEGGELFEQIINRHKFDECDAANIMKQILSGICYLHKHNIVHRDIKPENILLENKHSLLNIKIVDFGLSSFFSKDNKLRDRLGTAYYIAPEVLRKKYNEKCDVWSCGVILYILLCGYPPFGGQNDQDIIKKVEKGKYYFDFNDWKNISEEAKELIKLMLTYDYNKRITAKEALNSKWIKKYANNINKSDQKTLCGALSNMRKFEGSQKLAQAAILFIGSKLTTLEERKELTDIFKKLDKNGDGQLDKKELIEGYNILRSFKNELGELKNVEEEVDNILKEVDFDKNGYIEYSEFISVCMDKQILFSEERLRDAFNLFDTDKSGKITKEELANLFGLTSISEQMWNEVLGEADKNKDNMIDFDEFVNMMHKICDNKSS

[6] = target: Plasmodium falciparum protein kinase 6 (PK6, PF3D7_1337100) (UniProt Q8IDW1); experiment: PfPK6 kinase inhibitors, biochemical, TCAMS library (AID 1159586); conditions: recombinant PfPK6, Kinase-Glo ATP depletion luminescence
Sequence of Plasmodium falciparum protein kinase 6 (PK6, PF3D7_1337100) (Q8IDW1 1-305): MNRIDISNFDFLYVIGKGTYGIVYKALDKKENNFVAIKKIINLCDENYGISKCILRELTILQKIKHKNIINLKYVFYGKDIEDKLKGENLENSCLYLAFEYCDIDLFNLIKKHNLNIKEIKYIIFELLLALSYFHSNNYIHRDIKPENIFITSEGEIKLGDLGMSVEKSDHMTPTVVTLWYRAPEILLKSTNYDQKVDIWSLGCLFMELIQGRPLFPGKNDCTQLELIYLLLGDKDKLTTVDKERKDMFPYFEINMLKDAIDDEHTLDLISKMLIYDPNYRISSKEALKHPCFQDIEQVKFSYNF

[7] = target: Protein kinase 7 (PK7), Plasmodium falciparum 3D7 (PF3D7_0213400) (UniProt Q7YTF7); experiment: inhibition of Plasmodium PK7 catalytic activity – biochemical, TCAMS antimalarial set, Kinase-Glo luminescence (AID 1159587); conditions: recombinant PfPK7, Kinase-Glo ATP depletion luminescence
Sequence of Protein kinase 7 (PK7), Plasmodium falciparum 3D7 (PF3D7_0213400) (Q7YTF7 1-343): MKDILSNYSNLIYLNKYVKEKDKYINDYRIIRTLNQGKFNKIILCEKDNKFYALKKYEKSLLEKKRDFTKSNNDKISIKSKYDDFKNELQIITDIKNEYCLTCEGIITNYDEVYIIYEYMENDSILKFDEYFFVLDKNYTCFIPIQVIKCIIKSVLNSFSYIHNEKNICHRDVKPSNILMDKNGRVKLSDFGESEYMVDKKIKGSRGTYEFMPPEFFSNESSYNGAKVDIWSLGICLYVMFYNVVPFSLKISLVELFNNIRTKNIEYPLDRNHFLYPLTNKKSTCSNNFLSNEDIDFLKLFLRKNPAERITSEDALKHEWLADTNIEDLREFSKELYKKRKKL

[8] = target: Calcium-dependent protein kinase 4 (Plasmodium falciparum (isolate 3D7)) (UniProt Q8IBS5); experiment: PfCDPK4 kinase inhibitors, biochemical, TCAMS library (AID 1159588; cut-off not given, nearly all actives have IC50 up to about 0.91 µM); conditions: recombinant PfCDPK4, Kinase-Glo ATP depletion luminescence
Sequence of Calcium-dependent protein kinase 4 (Plasmodium falciparum (isolate 3D7)) (Q8IBS5 whole entry, looked up): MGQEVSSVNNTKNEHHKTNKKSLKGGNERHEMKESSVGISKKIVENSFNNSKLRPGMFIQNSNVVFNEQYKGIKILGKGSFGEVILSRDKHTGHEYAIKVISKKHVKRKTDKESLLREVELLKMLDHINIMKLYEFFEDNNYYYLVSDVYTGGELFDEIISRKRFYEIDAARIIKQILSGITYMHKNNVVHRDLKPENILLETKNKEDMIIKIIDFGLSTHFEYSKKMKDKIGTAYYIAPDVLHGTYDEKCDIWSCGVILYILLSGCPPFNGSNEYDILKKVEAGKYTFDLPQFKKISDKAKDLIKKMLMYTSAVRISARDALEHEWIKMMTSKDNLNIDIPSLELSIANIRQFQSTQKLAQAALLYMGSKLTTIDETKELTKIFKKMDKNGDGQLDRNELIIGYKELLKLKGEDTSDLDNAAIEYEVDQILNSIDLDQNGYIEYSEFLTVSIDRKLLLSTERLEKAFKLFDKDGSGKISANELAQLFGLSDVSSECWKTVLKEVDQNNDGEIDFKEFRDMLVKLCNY

CC(C)c1ccc(C2CCN(CCCCNC(=O)c3ccc(NC(=O)c4ccc(C(F)(F)F)cc4)cc3)CC2)c(O)c1
inactive: inhibition [2] 47% | inhibition [3] 7% | outcome [5] | outcome [6] | outcome [7] | outcome [8]
active: growth inhibition [1] 100% | growth inhibition [4] 99%

O=C(C=Cc1ccc(Cl)c(Cl)c1)NCCCCCN1CCCC(CCCNS(=O)(=O)c2cccc3cccnc23)C1 (stereo not given)
inactive: growth inhibition [1] 16% | inhibition [2] 37% | inhibition [3] 2% | outcome [5] | outcome [6] | outcome [7] | outcome [8]
active: growth inhibition [4] 96%

COc1ccc2nccc(NN=Cc3cccc([N+](=O)[O-])c3)c2c1
inactive: inhibition [2] 4% | inhibition [3] -8% | outcome [5] | outcome [6] | outcome [7] | outcome [8]
active: growth inhibition [1] 98% | growth inhibition [4] 100%

COc1ccc2[nH]c(C(=O)Nc3ccc4nc(-c5ccccc5)[nH]c4c3)cc2c1
inactive: growth inhibition [1] 23% | inhibition [3] -1% | outcome [5] | outcome [6] | outcome [7] | outcome [8]
active: inhibition [2] 51% | growth inhibition [4] 96%

O=C(Nc1ccc(-c2csc(-c3nc4ccccc4[nH]3)c2)cc1)Nc1ccc(Cl)c(Cl)c1
inactive: growth inhibition [1] 18% | inhibition [3] -6% | outcome [5] | outcome [6] | outcome [7] | outcome [8]
active: inhibition [2] 75% | growth inhibition [4] 93%

Cc1ccc(-n2c(C)nc3c(Nc4ccc(-c5ccncc5)cc4)ncnc32)c(C)c1
active: growth inhibition [1] 99% | growth inhibition [4] 99%
inactive: inhibition [2] 38% | inhibition [3] -4% | outcome [5] | outcome [6] | outcome [7] | outcome [8]

O=C(Nc1ccc(N2CCCN(Cc3cccc(F)c3)CC2)cc1)c1ccccc1
active: growth inhibition [1] 95% | growth inhibition [4] 95%
inactive: inhibition [2] 25% | inhibition [3] -4% | outcome [5] | outcome [6] | outcome [7] | outcome [8]

CC(C)CN(Cc1c(O)ccc2[nH]c(-c3ccc(F)cc3F)nc12)CC(C)C
active: growth inhibition [1] 92% | growth inhibition [4] 98%
inactive: inhibition [2] 11% | inhibition [3] -2% | outcome [5] | outcome [6] | outcome [7] | outcome [8]

CCCCN(CCCC)CCOc1cc2c(cc1OC)CCN2C(=O)/C=C/c1ccccc1Cl
inactive: growth inhibition [1] 31% | inhibition [2] 13% | inhibition [3] 0% | outcome [5] | outcome [6] | outcome [7] | outcome [8]
active: growth inhibition [4] 87%

COc1cccc(C2CCCN(CCCCNC(=O)c3ccc(NC(=O)c4ccc(Cl)cc4)cc3)C2)c1 (stereo not given)
active: growth inhibition [4] 95%
inactive: growth inhibition [1] 6% | inhibition [2] 24% | inhibition [3] -2% | outcome [5] | outcome [6] | outcome [7] | outcome [8]

CCOC(=O)C(=CNc1ccc(Cc2cnc(N)nc2N)cc1CC)C(=O)OCC
inactive: growth inhibition [1] 7% | inhibition [2] 47% | inhibition [3] 1% | outcome [5] | outcome [6] | outcome [7] | outcome [8]
active: growth inhibition [4] 87%

O=C(Nc1ccc(N2CCCCC2)c(Cl)c1)c1ccc(Br)o1
inactive: inhibition [2] -8% | inhibition [3] -1% | outcome [5] | outcome [6] | outcome [7] | outcome [8]
active: growth inhibition [1] 94% | growth inhibition [4] 94%

CCC(C)NC(=O)Nc1ccc(-c2cccc(-c3nc4ccc(C(F)(F)F)cc4[nH]3)c2)cc1 (stereo not given)
inactive: growth inhibition [1] -1% | inhibition [2] 45% | inhibition [3] 0% | outcome [5] | outcome [6] | outcome [7] | outcome [8]
active: growth inhibition [4] 97%

CS(=O)(=O)c1ccc(CNCc2cccc(-c3cccc(-c4nc5ccccc5[nH]4)c3)c2)cc1
active: growth inhibition [4] 101%
inactive: growth inhibition [1] 47% | inhibition [2] 3% | inhibition [3] -7% | outcome [5] | outcome [6] | outcome [7] | outcome [8]

Brc1ccc(C=NNc2nc3ccccc3[nH]2)cc1
active: growth inhibition [1] 90% | growth inhibition [4] 102%
inactive: inhibition [2] -3% | inhibition [3] 0% | outcome [5] | outcome [6] | outcome [7] | outcome [8]

CN(C)C(C)(C)CN(Cc1ccc(-c2ccc(C(F)(F)F)cc2)cc1)C(=O)Cn1c(CCc2cccc(F)c2F)nc(=O)c2ccccc21
inactive: inhibition [3] -3% | outcome [5] | outcome [6] | outcome [7] | outcome [8]
active: growth inhibition [1] 67% | inhibition [2] 64% | growth inhibition [4] 95%

Cn1nc(-c2ccc(CNC3CCc4ccccc43)cc2)c2cnc(NCCCN3CCCC3)nc21 (stereo not given)
inactive: growth inhibition [1] 22% | inhibition [2] 27% | inhibition [3] -4% | outcome [5] | outcome [6] | outcome [7] | outcome [8]
active: growth inhibition [4] 92%

COc1ccccc1/C=C/C(=O)NCCC1CCN(CCCCCNC(=O)/C=C/c2ccc(Cl)c(Cl)c2)CC1
active: growth inhibition [4] 94%
inactive: growth inhibition [1] 0% | inhibition [2] 34% | inhibition [3] -4% | outcome [5] | outcome [6] | outcome [7] | outcome [8]

Nc1cnc(C#Cc2cc3ncnc(N(CCN4CCOCC4)c4ccc(OCc5cccc(F)c5)c(Cl)c4)c3s2)cn1
inactive: inhibition [2] -8% | inhibition [3] -9% | outcome [5] | outcome [6] | outcome [7] | outcome [8]
active: growth inhibition [1] 57% | growth inhibition [4] 87%

CC(Oc1cc(-n2cnc3ccc(NC(=O)CCN4CCCCC4)cc32)sc1C(N)=O)c1ccccc1Cl (stereo not given)
active: growth inhibition [1] 98% | inhibition [2] 95% | growth inhibition [4] 99%
inactive: inhibition [3] 1% | outcome [5] | outcome [6] | outcome [7] | outcome [8]

Reference: PubChem BioAssay
